The compounds below were run against Homeobox protein Hox-A13 (Mus musculus) (UniProt Q62424) (assay: disruptors of Hoxa13 oligonucleotide interaction – biochemical, fluorescence polarization, labeled oligonucleotide, primary screen (AID 1185)). Settings: Hoxa13:DNA binding, 15 min, higher = more signal, called active from +8 up or from −8 down.
Sequence of Homeobox protein Hox-A13 (Mus musculus) (Q62424 whole entry, looked up): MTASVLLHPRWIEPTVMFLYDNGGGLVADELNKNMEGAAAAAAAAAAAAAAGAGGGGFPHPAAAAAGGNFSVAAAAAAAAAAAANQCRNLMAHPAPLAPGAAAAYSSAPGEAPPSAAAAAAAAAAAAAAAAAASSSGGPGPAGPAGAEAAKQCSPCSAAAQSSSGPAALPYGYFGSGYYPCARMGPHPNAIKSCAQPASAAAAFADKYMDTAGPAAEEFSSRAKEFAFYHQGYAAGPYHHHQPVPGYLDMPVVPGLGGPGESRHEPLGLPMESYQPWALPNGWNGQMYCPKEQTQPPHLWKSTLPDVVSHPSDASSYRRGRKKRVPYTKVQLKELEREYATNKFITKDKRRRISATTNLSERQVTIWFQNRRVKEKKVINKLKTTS

z-score, inactive:
CO[C@@H]1C=CCC(=O)N[C@@H](C)C(=O)OC[C@@H](OC)[C@H](C)C=CCC(=O)OC[C@H]1C -0.0745, CC(CCN1CCCc2nc(C)c(C)cc21)=NO[C@H](C)c1cn([C@H](CO)Cc2ccccc2)nn1 -7.43, COc1ccc(COC(=O)NN=C2C[C@@H](O)[C@@H](O)[C@@H]3[C@@H]4C(=O)N([C@@H](C)c5ccccc5)C(=O)[C@@H]4CC[C@H]23)cc1 -3.73, O=C1C2=CC[C@H]3C(=O)N(C[C@@H]4CCCO4)C(=O)[C@H]3[C@H]2[C@H](O)[C@@H]2O[C@H]12 -3.47, CON(C)C(=O)c1nnc2c(n1)[nH]c1ccccc12 0.447, C[C@@H](c1ccccc1)N1C(=O)[C@H]2[C@H]3[C@H](O)[C@H](O)CC(=NOC[C@@H](O)COCc4ccco4)[C@H]3CC[C@H]2C1=O -3.21, COC(OC)[C@@H](C)[C@H](OC)[C@@H](C)[C@H](OC)c1ccccc1 -0.402, COC(=O)[C@H](C)NC(=O)CCC1CC(OC(=O)NCCc2ccc(F)cc2)CC2(CCCC(COC(=O)NCCc3ccccc3OC)O2)O1 (stereo partly specified) -6.13, COc1ccc(O[C@H]2C=C[C@@H](c3ccccc3)O[C@@H]2COC(=O)CCC(C)=NOC[C@@H](O)COCc2ccco2)cc1 -5.52, C[C@]12CCC3c4ccc(OCC5CO5)cc4CCC3C1CC[C@@H]2O (stereo partly specified) -2.47, C[C@@H](c1ccccc1)N1C(=O)[C@H]2[C@H]3[C@H](O)[C@H](O)CC(=NOCc4ccccc4)[C@@H]3CC[C@H]2C1=O -3
